# Shown are actives, neighbours in structure and some others; about 3.8% of the full set was active somewhere.
# ADAM10 inh = inhibits human ADAM10; recombinant ADAM10, EDANS/DABCYL FRET peptide cleavage, 3 h; inhibition, % at 7 µM; 370,000 tested, 0.62% active;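 active = inhibition above a per-campaign cutoff equal to the mean of compounds falling between control-based bounds plus 3 SD, cut at about 20% in these data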;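 also: 0% = DMSO wells while the 100% control is not disclosed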
# FGF22 binding-1 = binders of recombinant human FGF22 by thermal shift; Q9HCT0; SYPRO orange fluorescence; percent of sucrose octasulfate shift, DMSO zero; activity (Tm shift, normalised), % at 9.99 µM; 340,000 tested, 1.5% active; AID 651658;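 active = mean Tm shift, scaled 0 neutral to 100 positive control, at about 1.3% or above, every replicate too, limit read from the data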
# ADAM17 inh = inhibitors of human ADAM17 | P78536 | recombinant ADAM17, EDANS/DABCYL FRET peptide cleavage | inhibition, % at 6.95 µM | 370,000 tested, 0.83% active | AID 720648;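 active = inhibition above the mean of compounds lying between control limits plus 3 SD, set per campaign, cut at about 8.5% in these data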;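 also: 0% = DMSO-only wells as the low control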
# rRNA inh HTS = inhibitors of bacterial rRNA selective over humanized ribosomes. E. coli WT GFP vs humanized-ribosome RFP mutants, fluorescence, 24 h; hits give low values; DMSO median 0, no signal -100. GFP signal change (wild-type ribosome), % (test concentration not listed). 350,000 tested, 1.6% active;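 active = significant combined selectivity score with lowered wild-type GFP, culture density cut under 30%, mutant RFP and density less affected; inactive = any of these conditions unmet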
# KLK7 zymogen act = activates the human kallikrein-7 zymogen. P49862. purified proKLK7, EDANS-DABCYL substrate fluorescence; 100% is mature enzyme control, 0% vehicle. activation, % at 7 µM. 370,000 tested, 0.9% active. AID 652039;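 active = activation above the mean of all tested compounds plus 3 SD, computed per campaign excluding outliers beyond control limits, cut at about 13% in these data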
# FGF22 binding-2 = FGF22 (human) binding in thermal shift; shares compounds with FGF22 binding-1; recombinant FGF22 thermal shift, SYPRO orange fluorescence; thermal shift activity, °C (ΔTm) at 38 µM; 1,000 tested, 2% active;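 active = fitted rise in melting shift crosses a set limit at or below the top valid dose tested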
# FGF22 TSA = binds human FGF22 shifting its melting temperature | shares compounds with FGF22 binding-1 | Thermal shift assay, SYPRO orange, melting temperature shift | AID 743017 | 50 tested, under 10 active | Tm shift (activity), % at 38 µM;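 active = compounds whose fitted dose curve of melting temperature shift rises past a set threshold within the tested doses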
# SYPRO no-protein = counter-screen for FGF22 binders: compound-only thermal shift, no protein; compound-only SYPRO orange thermal shift counter-screen; shares compounds with FGF22 binding-1; 1,000 tested, 2% active; AC50, µM (doses to about 38 µM);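 active = rising signal whose fitted curve reaches the 0.54 level within the top valid dose, showing a melting point, actives reach about 13 µM in these data; inactive = the rest, including activity in the opposite direction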; also: value is where the raw curve crosses a fixed level and not half-maximal
# An asterisk follows results filed as active; i = inactive; · = not tested or not shown; [ ] = remark or other dose.
SMILES,ADAM10 inh,FGF22 binding-1,ADAM17 inh,rRNA inh HTS,KLK7 zymogen act,FGF22 binding-2,SYPRO no-protein,others
CC(C)N(Cc1ccccc1)C(=O)COC(=O)C1CCN(c2ccc(C(F)(F)F)cn2)CC1,-8,1.5*,6,-3,0,-0.009,i,
C[C@@H]1CN([C@H](C)CO)C(=O)c2cc(NC(=O)Cc3cn(C)c4ccccc34)ccc2O[C@@H]1CN(C)C(=O)Nc1cccc2ccccc12,·,0,·,-1,·,·,·,
Cc1cc(C(=O)NNC(=O)Nc2ccccc2)no1,-4,0,-6,26,0,·,·,
COc1ccc(CN2CC3(CCN(Cc4ccccn4)CC3)c3c(n(C)c4cc(OC)ccc34)[C@H]2CO)cc1,·,·,·,1,·,·,·,
C[C@@H]1CN([C@H](C)CO)C(=O)c2cc(C3=CCCC3)cnc2O[C@@H]1CN(C)Cc1ccccn1,·,0,·,0,·,·,·,
CNC(=O)C[C@H]1CC[C@@H]2[C@H](COc3ccc(NC(=O)c4ccccc4OC)cc3C(=O)N2C)O1,·,2.6*,·,-7,·,-0.021,i,
CC1(C(=O)NS(=O)(=O)Cc2cccc(Cl)c2)CCN1C(=O)C1(c2ccc(Cl)cc2)CCC1 (stereo unspecified),-19,1.5*,-2,-20,-1,·,i,
O=C(O)Cc1ccc(NC(=O)c2ccc(Cl)c(Cl)c2)cc1,-3,1.8*,-3,-17,1,0.57,i,FGF22 TSA=0
CN(C)CC(=O)Nc1ccc2c(c1)[C@@H]1C[C@H](CC(=O)NCCc3ccccc3)O[C@@H](CO)[C@@H]1O2,·,0,·,4,·,·,·,
O=C(N/N=C/c1cccc(Oc2ccccc2)c1)c1cccc(O)c1,8,1.5*,0,0,0,0.029,i,FGF22 TSA=0
C[C@H]1CN([C@@H](C)CO)S(=O)(=O)c2ccc(-c3ccncc3)cc2O[C@H]1CN(C)C(=O)Nc1ccc(C(F)(F)F)cc1,·,2.0*,·,-7,·,0.048,i,
COc1ccc(S(=O)(=O)N2C[C@@H](O)COC[C@H]3O[C@@H](CC(=O)NCCCN4CCOCC4)CC[C@@H]32)cc1,·,0,·,3,·,·,·,
O=c1ccc2cc(S(=O)(=O)Nc3ccc(Br)cc3)ccc2o1,-8,1.4*,-2,-26,0,-0.019,i,
C[C@H](CO)N1C[C@H](C)[C@@H](CN(C)C(=O)Cc2ccccc2)Oc2ncc(-c3ccc(F)cc3)cc2C1=O,·,0,·,-12,·,·,·,
CC(C)C#Cc1ccc([C@@H]2[C@H](CO)N3C(=O)CN(C(=O)C4CCCCC4)C[C@@H]23)cc1,·,1.2*,·,6,·,0.34,i,
COc1cccc(NC(=O)CN(C)C(=O)c2ccc(N3CCCCC3)c([N+](=O)[O-])c2)c1,-2,2.1*,1,-15,0,0.3,i,
COc1ccc(CN(C)C[C@H]2Oc3ccc(NC(=O)Cc4ccccc4)cc3C(=O)N([C@H](C)CO)C[C@@H]2C)cc1,·,1.5*,·,2,·,0.13[42 µM],i,
Nc1cccc(-c2nc3ccc(C(=O)c4ccccc4)cc3[nH]2)c1,4,13*,0,-35,0,0.031,i,FGF22 TSA=0
C=C(C1=CCN(S(=O)(=O)C(C)(C)C)[C@H]1CCO)c1ccccc1,1,15*,4,3,0,0.047,i,
O=C(NCC[C@@H]1CC[C@@H](NS(=O)(=O)c2ccccc2)[C@@H](CO)O1)c1ccc2c(c1)OCO2,·,1.4*,·,-1,·,-0.1[42 µM],i,
COc1cc(C2C(C#N)=C(N)Oc3n[nH]c(-c4cccnc4)c32)cc(Br)c1O (stereo unspecified),3,1.8*,1,-13,0,0.28,i,
C/C(=N\NC(=O)COc1ccccc1)c1ccc(O)cc1,3,43,2,4,0,·,·,
CCC(C)(C)n1nnnc1C(c1cc2cc(OC)c(OC)cc2[nH]c1=O)N1CCc2ccccc21 (stereo unspecified),-114,·,-33,·,-6,·,·,

# Source: PubChem
